Measurements: PMC5540273 (PLoS ONE, 2017)
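Also: KINOMEscan kinase panel screen.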

These compounds were tested on TLK2. Settings: concentration: 1 μM, replicates: in singlicate; n = 1.
`Cl.c1ccc(-c2n[nH]cc2-c2ccnc(-c3ccc(CN4CCOCC4)cc3)c2)nc1` [GW776245] was tested, and the “%Inh” value was 0%. For `Cc1nnc(-c2ccc3occ(-c4ccc(S(C)=O)cc4)c3c2)[nH]1` (centres unmarked), the “%Inh” value was 0%. In the case of `Cn1ccc2ncnc(Oc3ccc(Nc4nc5ccccc5[nH]4)cc3)c21`, the “%Inh” value is reported as 0%. With `COc1cc2ncn(-c3cc(OCC4CCCO4)c(C(N)=O)s3)c2cc1OC` (centres unmarked) [GSK204607] the “%Inh” value was 11%. In the case of `Cc1cccc(-c2nc(-c3ccc(S(C)(=O)=O)cc3)sc2-c2ccnc(NCCc3ccccc3)c2)c1`, the “%Inh” value is reported as 4%. `COC(=O)c1c(-c2ccccc2)c2cc(C(=O)O)ccc2c(=O)n1Cc1ccccc1` was tested, and the “%Inh” value was 0%. With `Cl.Oc1ccc(-c2nc(-c3ccccc3)[nH]c2-c2ccncc2)cc1` [SB-428218] the “%Inh” value was 0%. For `CC(=O)Nc1nc2cnc(Nc3cc(NC(=O)c4cccc(CCC#N)c4)ccc3C)nc2s1`, the “%Inh” value was 7%. In the case of `CSc1nn2c(=O)cc(N3CCOCC3)nc2n1Cc1cccc(C(F)(F)F)c1C` [GSK2363608], the “%Inh” value is reported as 0%. With `O=C(Nc1n[nH]c2nc(-c3nccs3)c(Br)cc12)C1CCCC1` [SB-742609] the “%Inh” value was 0%. For `CCn1c(-c2ccccn2)nc2cnccc21` [SB-736398], the “%Inh” value was 0%. `NC(=O)c1nnc2ccccc2c1N` was tested, and the “%Inh” value was 0%. In the case of `COc1ccc(Nc2nccc(NCCNC(=O)Nc3ccccc3F)n2)cc1` [GSK1379901], the “%Inh” value is reported as 0%. With `Cc1cc(N2Cc3ccccc3C2)nc(Nc2ccc(S(=O)(=O)N3CCOCC3)cc2)n1.Cl` [GSK1669917] the “%Inh” value was 0%.
